Records with an inconclusive call do not appear. The source made the active and inactive calls. The call rests on the fitted dose curve; in most records, active means well fitted activation curve with a large enough effect in the signal ratio in the repeat runs, with a control signal flat (not every such curve was filed as active); inconclusive means weak or mixed curves; inactive means flat fitted curve, though single readings scatter; the % refers to the signal ratio.
Test: qHTS assay for small molecule activators of the heat shock response signaling pathway (AID 743210)
Settings: HeLa HSE-bla reporter, beta-lactamase ratio, 5 h; series mostly up to 62.6 µM
Description: U.S. Tox21 Program National Center for Advancing Translational Sciences [NCATS] NIH Chemical Genomics Center [NCGC] U.S. Environmental Protection Agency [EPA] National Institutes of Environmental Health Sciences [NIEHS] National Toxicology Program [NTP] U.S. Food and Drug Administration [FDA] Tox21 Assay Overview: Various chemicals, environmental and physiological stress conditions may lead to the activation of heat shock response/ unfolded protein response (HSR/UPR). There are three heat shock transcription factors (HSFs) (HSF-1, -2, and -4) mediating transcriptional regulation of the human HSR. To identify the compounds that activate HSR signaling, HSE-bla HeLa cell line (Invitrogen, Carlsbad, CA, USA) containing a beta-lactamase reporter gene under the control of the heat shock response elements was used to screen the Tox21 10K compound library.
Tox21 Assay Protocol Summary: The CellSensor HSE-bla HeLa cells (Invitrogen, Carlsbad, CA, USA) were dispensed at 1500 cells/6uL/well into 1536-well black wall/clear bottom plates using a Multidrop combi (Thermo Fisher Scientific, Waltham, MA) dispenser. After the assay plates were incubated at 37 C and 5% CO2 overnight, 23 nL of compounds dissolved in DMSO, positive controls or DMSO only was transferred to the assay plate by a Pintool station (Kalypsys, San Diego, CA). The plates were incubated at 37 C for 5 h. After 1 uL of LiveBLAzerTM B/G FRET substrate was added using a Flying Reagent Dispenser (Beckman Coulter, Indianapolis, IN, USA), the plates were incubated at room temperature for 2.5 h, and fluorescence intensity was measured by an Envision plate reader (PerkinElmer, Shelton, CT).

| Structure (SMILES) | outcome |
| --- | --- |
| CC(=O)NCc1c(I)c(NC(C)=O)c(I)c(C(=O)O)c1I | inactive |
| CC1=CCC(C(C)C)=CC1 | inactive |
| c1ccc2nccnc2c1 | inactive |
| Cc1ccsc1/C=C/C1=NCCCN1C | inactive |
| O=C1c2cccc3c2[C@H](CCC3)CN1[C@@H]1CN2CCC1CC2 | inactive |
| BrCCCCCBr | inactive |
| Cc1ccccc1C(=O)Nc1ccc(C(=O)N2CCCC(N(C)C)c3ccccc32)cc1 (stereo not given) | inactive |
| CC(CN)CC(C)(C)CCN (stereo not given) | inactive |
| COCCOCCOCCOCCO | inactive |
| Cc1nc2n(c(=O)c1CCN1CCC(c3noc4cc(F)ccc34)CC1)CCC[C@H]2O | inactive |
| O=C(OCC(COC(=O)c1cccnc1)(COC(=O)c1cccnc1)COC(=O)c1cccnc1)c1cccnc1 | inactive |
| O=C1O[C@@H]2[C@@H](O)[C@H](O)O[C@@H]2[C@H]1O | inactive |
| Cc1cccc(C)c1OCC(C)N (stereo not given) | inactive |
| CC(C)(C)OC(=O)c1ccc(O)cc1 | inactive |
| CN(C)C(=O)CNC(=O)Cc1ccccc1 | inactive |
| NCCN1CCOCC1 | inactive |
| CC(C)(C)NC(N)=O | inactive |
| O=C(OCC1(COC(=O)c2cccnc2)CCCC(COC(=O)c2cccnc2)(COC(=O)c2cccnc2)C1O)c1cccnc1 | inactive |
| CCOC(=O)c1ccc(OC(=O)CCCCCN=C(N)N)cc1 | inactive |
| CC(C)c1ccc2cc(C(C)C)ccc2c1 | inactive |

| Structure (SMILES) | outcome |
| --- | --- |
| COCCc1ccc(OCC2CO2)cc1 (stereo not given) | inactive |
| Cc1c(I)c(=O)n(-c2ccccc2)n1C | inactive |
| CC(=O)c1sc(C)nc1C | inactive |
| CCOCCOC(=O)/C=C/c1ccc(OC)cc1 | inactive |
| CN(CCOc1ccc(NS(C)(=O)=O)cc1)CCc1ccc(NS(C)(=O)=O)cc1 | inactive |
| CC(C)CC(C)CC(C)CC(C)COC(=O)c1ccccc1C(=O)OCC(C)CC(C)CC(C)CC(C)C (stereo not given) | inactive |
| O=C1c2ccccc2C(=O)c2cc(S(=O)(=O)O)ccc21 | inactive |
| O=C(OCC(O)CO)c1ccccc1Nc1ccnc2c(C(F)(F)F)cccc12 (stereo not given) | inactive |
| CCO[Si](CCCS)(OCC)OCC | inactive |
| CC(S)C(=O)NCC(=O)O (stereo not given) | inactive |
| COc1cc(NS(=O)(=O)c2ccc(N)cc2)nc(OC)n1 | inactive |
| CC(C)(C)c1n[nH]c(=S)n(N)c1=O | inactive |
| Cc1ccc2ccc(Cl)cc2n1 | inactive |
| COCCOCCOCCOCCOCCO | inactive |
| c1ccc2c(c1)ccc1c3ccccc3ccc21 | inactive |
| Cc1ccc(C=O)cc1C | inactive |
| CCCCCCCCSCC | inactive |
| CCCCCOC(=O)CCC | inactive |
| C=CC(OCC)OCC | inactive |
| CC1(C)S[C@@H]2[C@H](N=CN3CCCCCC3)C(=O)N2[C@H]1C(=O)O | inactive |

From PubChem BioAssay (Tox21)
